Calls of active or inactive are those of the source. Rule for the calls: active = hit-call score of the fitted dose curve at least 0.9, where 1 is the maximum; inactive = score below 0.9.
How the values were obtained:
Settings in all cases: mRNA level, 48 h; actives raise or lower the signal
BCL2L11 (gene 10018) = assay: LTEA_HepaRG_BCL2L11: Life Technologies and Expression Analysis (LTEA) Assay for Bcl-2 (BCL2L11) gene using HepaRG (AID 2283473)
How it was run: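 Human hepatic HepaRG cultures are treated 48 h with test chemicals (maximum 100 uM, 0.5% DMSO vehicle). Expression of BCL2L11 is measured by qRT-PCR against ACTB, GAPDH and POLR2A, with activity in either direction scored relative to vehicle.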

[1] = read-out: Apolipoprotein A-V (APOA5) gene, APOA5 (gene 116519); assay: LTEA_HepaRG_APOA5: Life Technologies and Expression Analysis (LTEA) Assay for Apolipoprotein A-V (APOA5) gene using HepaRG (AID 2283474)
How it was run: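 Concentration-response of APOA5 expression in HepaRG: eight half-log doses to 100 uM, 48 h, qRT-PCR normalized to ACTB/GAPDH/POLR2A, bidirectional fitting with 0.5% DMSO as baseline.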

[2] = read-out: Bcl-2 (BID) gene, BID (gene 637); assay: LTEA_HepaRG_BID: Life Technologies and Expression Analysis (LTEA) Assay for Bcl-2 (BID) gene using HepaRG (AID 2283476)
How it was run: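 Duplicate 48 h treatments of HepaRG cells in serum-free induction medium spanned 100 uM downward in half-log steps, 0.5% DMSO. Transcript change quantified by qRT-PCR against three housekeeping genes, fitted up or down versus DMSO.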

Caspase-3 (Homo sapiens) = Caspase-3 (Homo sapiens) (UniProt P42574); assay: LTEA_HepaRG_CASP3: Life Technologies and Expression Analysis (LTEA) Assay for cysteine-aspartic acid protease (CASP3) using HepaRG (AID 2283477)
How it was run: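 Transcript-level assay: CASP3 mRNA in human HepaRG after 48 h treatment, eight half-log concentrations from 100 uM in 0.5% DMSO, quantified by qRT-PCR.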

[3] = read-out: Cytochrome P450 (CYP24A1), CYP24A1 (gene 1591); assay: LTEA_HepaRG_CYP24A1: Life Technologies and Expression Analysis (LTEA) Assay for Cytochrome P450 (CYP24A1) using HepaRG (AID 2283478)
How it was run: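 Gene expression of CYP24A1 by TaqMan qRT-PCR in HepaRG after 48 h treatment, highest concentration 100 uM; activity fitted in both directions relative to DMSO vehicle.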

[4] = read-out: cysteine-aspartic acid protease (CASP8), CASP8 (gene 841); assay: LTEA_HepaRG_CASP8: Life Technologies and Expression Analysis (LTEA) Assay for cysteine-aspartic acid protease (CASP8) using HepaRG (AID 2283480)
How it was run: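 CASP8 transcript measured by TaqMan qRT-PCR with ACTB/GAPDH/POLR2A normalization, after 48 h chemical exposure of HepaRG cells in serum-free induction medium. Eight concentrations, top 100 uM, half-log steps, 0.5% DMSO vehicle; fits in both directions versus DMSO.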

[5] = read-out: Cytochrome P450 (CYP2B6), CYP2B6 (gene 1555); assay: LTEA_HepaRG_CYP2B6: Life Technologies and Expression Analysis (LTEA) Assay for Cytochrome P450 (CYP2B6) using HepaRG (AID 2283481)
How it was run: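 Human HepaRG, 48 h dosing, 0.5% DMSO vehicle, top dose 100 uM. CYP2B6 transcript by qRT-PCR, housekeeping-normalized, bidirectional curve fit.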

[6] = read-out: Cytochrome P450 2C19 (Homo sapiens) (UniProt P33261); assay: LTEA_HepaRG_CYP2C19: Life Technologies and Expression Analysis (LTEA) Assay for CYP2C19 using HepaRG (AID 2283482)
How it was run: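 Endpoint: CYP2C19 mRNA change, bidirectional fit vs 0.5% DMSO. Cells: HepaRG, 48 h exposure, eight-point series topping at 100 uM. Quantitation: qRT-PCR normalized to ACTB, GAPDH, POLR2A.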

CYP2C8 (gene 1558) = assay: LTEA_HepaRG_CYP2C8: Life Technologies and Expression Analysis (LTEA) Assay for CYP2C8 using HepaRG (AID 2283483)
How it was run: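 CYP2C8 expression measured by TaqMan qRT-PCR and normalized to three housekeeping genes. HepaRG cultures were treated for 48 h with an eight-point half-log series topping at 100 uM, vehicle 0.5% DMSO, duplicates; fitted both directions against DMSO.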

CYP2C9 (gene 1559) = assay: LTEA_HepaRG_CYP2C9: Life Technologies and Expression Analysis (LTEA) Assay for CYP2C9 using HepaRG (AID 2283484)
How it was run: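 CYP2C9 transcript level, quantified by TaqMan qRT-PCR against three housekeeping genes, was fitted bidirectionally relative to 0.5% DMSO. HepaRG cultures were treated 48 h, in duplicate, at eight half-log concentrations topping at 100 uM.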

CYP2E1 (gene 1571) = assay: LTEA_HepaRG_CYP2E1: Life Technologies and Expression Analysis (LTEA) Assay for CYP2E1 using HepaRG (AID 2283485)
How it was run: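 CYP2E1 transcript measured by Fluidigm qRT-PCR against three housekeeping genes in human HepaRG cells treated 48 h (top 100 uM, half-log steps, 0.5% DMSO vehicle). Gain or loss fitted relative to DMSO baseline.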

CYP4A11 (gene 1579) = assay: LTEA_HepaRG_CYP4A11: Life Technologies and Expression Analysis (LTEA) Assay for CYP4A11 using HepaRG (AID 2283486)
How it was run: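 Human hepatic HepaRG cultures receive duplicate 48 h exposures across a concentration-response series topping at 100 uM. Expression changes in CYP4A11 are measured by qRT-PCR relative to DMSO controls.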

[7] = read-out: Cytochrome P450 3A4 (Homo sapiens) (UniProt P08684); assay: LTEA_HepaRG_CYP3A4: Life Technologies and Expression Analysis (LTEA) Assay for CYP3A4 using HepaRG (AID 2283487)
How it was run: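 HepaRG, 48 h exposure, 8-pt CRC from 100 uM (half-log), 0.5% DMSO, duplicates; serum-free induction medium. Readout: CYP3A4 mRNA, qRT-PCR, ACTB/GAPDH/POLR2A normalization. Bidirectional fit vs DMSO.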

[8] = read-out: DNA damage-inducible transcript 3 (DDIT3), DDIT3 (gene 1649); assay: LTEA_HepaRG_DDIT3: Life Technologies and Expression Analysis (LTEA) Assay for DNA damage-inducible transcript 3 (DDIT3) using HepaRG (AID 2283488)
How it was run: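 DDIT3 transcript was quantified by qRT-PCR with ACTB/GAPDH/POLR2A normalization after 48 h chemical treatment of differentiated HepaRG cells in 0.5% DMSO. Dosing was eight-point, half-log, top 100 uM, duplicate wells. Curves fitted bidirectionally versus DMSO.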

[9] = read-out: Pro-epidermal growth factor (Homo sapiens) (UniProt P01133); assay: LTEA_HepaRG_EGF: Life Technologies and Expression Analysis (LTEA) Assay for Epidermal growth factor (EGF) using HepaRG (AID 2283489)
How it was run: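 Concentration-response mRNA assay: HepaRG cells dosed 48 h (max 100 uM, 0.5% DMSO), EGF measured by qRT-PCR and normalized to ACTB/GAPDH/POLR2A.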

[10] = read-out: Early growth response protein 1 (EGR1) transcription factor, EGR1 (gene 1958); assay: LTEA_HepaRG_EGR1: Life Technologies and Expression Analysis (LTEA) Assay for Early growth response protein 1 (EGR1) transcription factor using HepaRG (AID 2283490)
How it was run: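 EGR1 transcript levels quantified by qRT-PCR (Fluidigm arrays) against three housekeeping genes after 48 h chemical exposure of HepaRG cells. Eight-point half-log series topping at 100 uM, 0.5% DMSO vehicle, analyzed for gain or loss.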

[11] = read-out: Ezrin (EZR), EZR (gene 7430); assay: LTEA_HepaRG_EZR: Life Technologies and Expression Analysis (LTEA) Assay for Ezrin (EZR) using HepaRG (AID 2283491)
How it was run: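 Read-out is EZR transcript level by qRT-PCR, normalized to three housekeeping genes and fitted bidirectionally against the DMSO control. Human HepaRG cells received test chemicals for 48 h at eight half-log concentrations up to 100 uM in 0.5% DMSO.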

[12] = read-out: Cytochrome P450 3A7 (Homo sapiens) (UniProt P24462); assay: LTEA_HepaRG_CYP3A7: Life Technologies and Expression Analysis (LTEA) Assay for CYP3A7 using HepaRG (AID 2283492)
How it was run: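 qRT-PCR of CYP3A7 in HepaRG lysates after 48 h treatment; concentration-response (8 points, max 100 uM) analysed bidirectionally relative to 0.5% DMSO controls.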

[13] = read-out: Apoptosis regulator Bcl-2 (Homo sapiens) (UniProt P10415); assay: LTEA_HepaRG_BCL2: Life Technologies and Expression Analysis (LTEA) Assay for Bcl-2 gene using HepaRG (AID 2283475)
How it was run: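 qRT-PCR of BCL2 transcript, normalized to three housekeeping genes (ACTB, GAPDH, POLR2A), after 48 h chemical exposure of HepaRG cells; concentrations top 100 uM with half-log dilutions, 0.5% DMSO vehicle, duplicates; changes up or down fitted relative to vehicle.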

[14] = read-out: Cytochrome P450 (CYP1A2), CYP1A2 (gene 1544); assay: LTEA_HepaRG_CYP1A2: Life Technologies and Expression Analysis (LTEA) Assay for Cytochrome P450 (CYP1A2) using HepaRG (AID 2283479)
How it was run: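 In duplicate wells, HepaRG cultures maintained in 0.5% DMSO were treated 48 h across an 8-point, half-log series topping at 100 uM; phenobarbital (1 mM) served as induction control. Expression was read by qRT-PCR.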

Measured: AC50

Chain of Cytochrome P450 3A7 (Homo sapiens) (P24462 whole entry, looked up): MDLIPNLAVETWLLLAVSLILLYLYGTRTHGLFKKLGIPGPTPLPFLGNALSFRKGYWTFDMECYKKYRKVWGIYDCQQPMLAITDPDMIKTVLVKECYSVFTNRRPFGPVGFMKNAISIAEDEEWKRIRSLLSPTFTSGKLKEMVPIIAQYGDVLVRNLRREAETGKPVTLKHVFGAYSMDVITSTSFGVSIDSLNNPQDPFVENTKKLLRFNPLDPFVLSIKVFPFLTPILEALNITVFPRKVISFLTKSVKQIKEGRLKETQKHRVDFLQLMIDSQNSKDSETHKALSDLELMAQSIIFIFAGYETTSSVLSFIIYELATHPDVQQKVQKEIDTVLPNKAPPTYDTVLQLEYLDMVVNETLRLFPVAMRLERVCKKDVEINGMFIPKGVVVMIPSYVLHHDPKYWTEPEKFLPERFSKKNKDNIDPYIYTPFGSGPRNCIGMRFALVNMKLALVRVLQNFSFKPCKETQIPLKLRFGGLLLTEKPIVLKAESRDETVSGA
Chain of Cytochrome P450 2C19 (Homo sapiens) (P33261 whole entry, looked up): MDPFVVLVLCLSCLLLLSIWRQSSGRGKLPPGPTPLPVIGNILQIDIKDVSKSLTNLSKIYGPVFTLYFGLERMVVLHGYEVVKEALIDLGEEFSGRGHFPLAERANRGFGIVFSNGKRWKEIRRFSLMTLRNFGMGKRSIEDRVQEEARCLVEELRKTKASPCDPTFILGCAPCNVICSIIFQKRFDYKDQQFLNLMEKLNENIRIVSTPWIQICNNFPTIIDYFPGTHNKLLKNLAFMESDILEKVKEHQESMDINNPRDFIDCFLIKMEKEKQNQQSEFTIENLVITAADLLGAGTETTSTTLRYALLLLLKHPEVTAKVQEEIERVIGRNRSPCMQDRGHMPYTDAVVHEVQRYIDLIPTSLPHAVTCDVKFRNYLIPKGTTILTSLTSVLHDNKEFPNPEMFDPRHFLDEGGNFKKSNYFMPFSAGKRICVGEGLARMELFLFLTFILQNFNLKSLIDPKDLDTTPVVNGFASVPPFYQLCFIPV
Chain of Cytochrome P450 3A4 (Homo sapiens) (P08684 whole entry, looked up): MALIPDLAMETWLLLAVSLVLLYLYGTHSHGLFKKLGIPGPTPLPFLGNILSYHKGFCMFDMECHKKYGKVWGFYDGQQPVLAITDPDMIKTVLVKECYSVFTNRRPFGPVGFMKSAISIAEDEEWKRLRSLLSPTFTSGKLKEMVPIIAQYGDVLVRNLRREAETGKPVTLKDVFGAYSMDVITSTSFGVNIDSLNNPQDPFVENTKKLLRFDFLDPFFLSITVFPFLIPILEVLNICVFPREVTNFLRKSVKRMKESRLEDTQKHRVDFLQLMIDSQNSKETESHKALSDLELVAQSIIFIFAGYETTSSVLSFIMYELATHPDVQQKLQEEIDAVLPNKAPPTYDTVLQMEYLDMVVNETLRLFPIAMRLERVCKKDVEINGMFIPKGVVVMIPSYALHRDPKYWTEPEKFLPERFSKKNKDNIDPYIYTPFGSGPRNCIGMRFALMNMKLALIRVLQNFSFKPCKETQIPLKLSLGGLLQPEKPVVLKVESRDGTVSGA
Chain of Caspase-3 (Homo sapiens) (P42574 whole entry, looked up): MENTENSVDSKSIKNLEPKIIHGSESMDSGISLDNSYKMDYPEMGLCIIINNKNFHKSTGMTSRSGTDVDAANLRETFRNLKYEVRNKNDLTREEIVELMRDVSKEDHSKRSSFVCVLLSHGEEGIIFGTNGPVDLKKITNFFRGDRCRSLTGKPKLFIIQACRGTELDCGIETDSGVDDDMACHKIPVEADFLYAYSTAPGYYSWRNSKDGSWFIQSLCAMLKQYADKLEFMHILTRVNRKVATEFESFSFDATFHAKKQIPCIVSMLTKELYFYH
Chain of Apoptosis regulator Bcl-2 (Homo sapiens) (P10415 whole entry, looked up): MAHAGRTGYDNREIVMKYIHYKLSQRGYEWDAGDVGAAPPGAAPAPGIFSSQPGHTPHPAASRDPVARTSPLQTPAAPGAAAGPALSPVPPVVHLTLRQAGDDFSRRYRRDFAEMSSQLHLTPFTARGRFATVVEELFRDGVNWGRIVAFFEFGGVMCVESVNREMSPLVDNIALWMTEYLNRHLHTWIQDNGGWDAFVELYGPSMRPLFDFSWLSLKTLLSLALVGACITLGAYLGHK

C=CN1CCCC1=O
not listed: [13] | [14]
inactive: all other assays above

CCCCCCCCCCCCCCCCOS(=O)(=O)O
active: [6] 43.1 µM | CYP2E1 (gene 1571) 38.5 µM
not listed: [13] | [14]
inactive: all other assays above

O=C(O)c1cccc(C(=O)O)c1
active: [14] 82.6 µM
not listed: [1]
inactive: all other assays above

COS(C)(=O)=O
not listed: [13]
inactive: all other assays above

CCCCCCCCN(C)C
not listed: [1]
inactive: all other assays above

OC[C@H]1O[C@@H]2O[C@H]3[C@H](O)[C@@H](O)[C@@H](O[C@H]4[C@H](O)[C@@H](O)[C@@H](O[C@H]5[C@H](O)[C@@H](O)[C@@H](O[C@H]6[C@H](O)[C@@H](O)[C@@H](O[C@H]7[C@H](O)[C@@H](O)[C@@H](O[C@H]1[C@H](O)[C@H]2O)O[C@@H]7CO)O[C@@H]6CO)O[C@@H]5CO)O[C@@H]4CO)O[C@@H]3CO
not listed: [7] | [13] | [14]
inactive: all other assays above

— PubChem BioAssay (EPA / NIEHS)
